Screens deposited in PubChem by Sanford-Burnham Center for Chemical Genomics.
CYP2C19 act = activators of human cytochrome P450 2C19. AID 1025. 96,000 tested, under 10 active. P33261. recombinant CYP2C19, luciferin-H EGE luminescence; active compounds read high; 0 = fully inhibited enzyme, 1 = untreated enzyme. activation factor at 5 µM;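 active = activation factor of at least 2 at 5 µM in the primary screen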;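 note: 0 = wells with 2.5 mM tranylcypromine and 1 = vehicle-only wells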
Target sequence (P33261 whole entry, looked up): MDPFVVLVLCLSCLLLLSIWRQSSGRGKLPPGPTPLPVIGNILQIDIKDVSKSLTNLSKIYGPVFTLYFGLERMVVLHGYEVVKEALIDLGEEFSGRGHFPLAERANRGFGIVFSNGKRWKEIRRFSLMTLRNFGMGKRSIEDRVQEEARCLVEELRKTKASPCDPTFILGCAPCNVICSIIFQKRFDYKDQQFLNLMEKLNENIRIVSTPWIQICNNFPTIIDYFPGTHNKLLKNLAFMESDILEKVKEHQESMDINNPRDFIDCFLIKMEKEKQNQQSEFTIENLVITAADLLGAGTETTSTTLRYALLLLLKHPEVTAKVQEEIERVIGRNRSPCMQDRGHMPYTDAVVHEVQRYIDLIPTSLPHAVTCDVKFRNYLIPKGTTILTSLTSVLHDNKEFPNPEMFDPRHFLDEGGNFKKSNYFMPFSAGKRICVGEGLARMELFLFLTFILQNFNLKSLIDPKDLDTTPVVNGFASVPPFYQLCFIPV
CYP2C9 inhib = inhibitors of human CYP2C9; P11712; CYP2C9 Supersomes, luciferin-H conversion, luminescence; inhibition, % at 5 µM; hit rate 20% among 96,000;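 active = blocking of liver enzyme CYP2C9 beyond about 50% at 5 µM, limit read from the data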
CYP2C9 activ = increases human cytochrome P450 2C9 activity; recombinant CYP2C9, luciferin-H conversion, luminescence; active compounds read high; factor 1 = untreated enzyme, 0 = blocked; activation factor at 5 µM; hit rate 1.4% among 96,000;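 active = activation factor of 2 or more for CYP2C9 at a 5 µM dose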;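 note: 0 = sulfaphenazole-blocked wells and 1 = vehicle-only wells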
CYP2C19 inhib = inhibitors of human CYP2C19; hit rate 21% among 96,000; P33261; CYP2C19 Supersomes, luciferin-H EGE luminescence, 30 min; inhibition, % at 5 µM;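 active = CYP2C19 inhibition above a set limit at 5 µM in the primary screen, cut at about 50% in these data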;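 note: plate controls were negative control wells for no effect and 2.5 mM tranylcypromine positive control for full effect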
Mac1 fbg enh = CD11b/CD18-fibrinogen binding enhancement; P05107+P11215; K562 CD11b/CD18 adhesion to fibrinogen, ATPlite luminescence; activation, % at 10 µM; hit rate 0.07% among 93,000;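 active = 10 µM primary screen giving 50% or more activity, confirmed by 40% or more on retest at that dose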
Mac1 fbg inh = CD11b/CD18-fibrinogen binding inhibition. inhibition, % at 10 µM. P05107+P11215. K562 CD11b/CD18 adhesion to fibrinogen, ATPlite luminescence; Mn2+ added to activate the integrin. hit rate 0.54% among 93,000;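 active = primary inhibition of 50% or more at 10 µM, then 40% or more on retest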
* hit, by the source's call; x = no result shown. Hits are enriched below; roughly 28% of the tested compounds scored in any of these assays.

SMILES	CYP2C19 act	CYP2C9 inhib	CYP2C9 activ	CYP2C19 inhib	Mac1 fbg enh	Mac1 fbg inh
COc1ccc(NC(=O)COC(=O)CCCc2c[nH]c3ccccc23)cc1	0.2	81*	0.2	84*	-7	15
Cc1ccc(-n2c(C)cc(C(=O)COC(=O)c3c(C)noc3C)c2C)cc1	0.9	20	0.8	10	-10	91
CC1CCc2c(sc(NC(=O)C(=O)NCc3ccco3)c2C#N)C1 (centres undefined)	0.9	68*	0.3	13	2	-9
O=c1c2[nH]c3ccccc3c2ncn1CCN1CCNCC1	0.8	5	0.9	19	6	-14
CCN(C(=O)c1cnc(N2CCN(c3ncccn3)CC2)c2ccccc12)c1cccc(Cl)c1	0	85*	0.2	97*	x	x
O=C(Nc1ccc2c(c1)OCO2)c1cnn2cccnc12	0.9	9	0.9	9	1	10
Cc1nnc(SCCn2c(N(C)Cc3ccccc3)nc3c2c(=O)[nH]c(=O)n3C)s1	1	9	0.9	-4	-2	0
COC(=O)c1ccccc1NC(=O)c1ccco1	0.9	-22	1.2	15	-4	7
CCOC(=O)c1ccc(NC(=O)Cn2cccc2)cc1	0.8	35	0.7	21	0	-2
COc1ccc2c(=O)cc(C(F)(F)C(F)(F)F)oc2c1	0.6	3	1	38	-8	0
CCn1c(=O)c(C(=O)NCCNCCO)c(O)c2ccccc21	0.8	-26	1.3	25	-2	-18
CCCS(=O)(=O)N1CCC(C(=O)N2CCc3ccccc3C2)CC1	0.7	0	1	34	0	-4
CC(=O)Nc1cccc(N(C)S(C)(=O)=O)c1	1.1	20	0.8	-13	0	0
CCc1ccc(NC2CC(=O)N(c3ccc(OC)cc3OC)C2=O)cc1 (centres undefined)	0.9	-1	1	12	-2	-15
Cc1nn(Cc2ccc(Cl)cc2)c(C)c1NC(=O)C1CC=CCC1C(=O)O (centres undefined)	0.6	-12	1.1	39	-1	9
Cc1ccc(-c2nnn(CC(=O)N(CC(=O)NC3CCCC3)c3cnc4ccccc4c3)n2)o1	0.6	77*	0.2	44	0	12
COc1ccccc1NC(=O)C1=C(C)Nc2nc(CCCO)nn2C1c1ccc2c(c1)OCO2 (centres undefined)	0.6	59*	0.4	40	0	11
Cc1ccccc1NC(=O)CN(C)S(=O)(=O)c1cccc2cccnc12	0.3	88*	0.1	72*	4	-12
O=C(CSc1ccc2nnc(-c3cccnc3)n2n1)NCc1ccc2c(c1)OCO2	1.1	11	0.9	-13	-2	-6
CCOc1ccc(C(C)=O)cc1Cn1nc(C(=O)O)c2ccccc2c1=O	1	5	0.9	2	-6	-6
O=C(CN1C(=O)/C(=C\c2ccc(F)cc2)Oc2ccccc21)NCc1ccco1	x	x	x	x	20	-7
COc1ccc(N2C(=O)C3CCCN3C2c2ccccc2)cc1 (centres undefined)	1	6	0.9	4	2	-6
O=C(NCCCN1CCOCC1)c1ccc(Br)s1	0.7	-16	1.2	26	-2	1
COCCOCCOCCC(=O)NC1CC2CCC1(C)C2(C)C (centres undefined)	0.7	35	0.6	25	0	4
CC(C)(C)NC(=O)CN(C(=O)CS(=O)CC(=O)Nc1ccc(F)cc1)c1ccccc1 (centres undefined)	0.9	71*	0.3	7	-6	-9
SMILES	CYP2C19 act	CYP2C9 inhib	CYP2C9 activ	CYP2C19 inhib	Mac1 fbg enh	Mac1 fbg inh
COc1ccc(OCCC(=O)NCc2ccccc2)cc1	0.5	-3	1	51*	-2	-29
C=CCn1c(SCC(=O)NC2CCS(=O)(=O)C2)nc2sc(CC)cc2c1=O (centres undefined)	0.9	42	0.6	5	-1	-2
O=C(NCCCn1ccnc1)C1c2ccccc2Oc2ccccc21	0	98*	0	100*	-1	-3
CCCCNS(=O)(=O)c1ccc2nc(SCC(=O)c3ccc(C#N)cc3)[nH]c2c1	0.3	88*	0.1	74*	-5	-3
Cc1ccc(NC(=O)C2CCCN2S(=O)(=O)c2cccc3cccnc23)cc1F (centres undefined)	0.8	94*	0.1	23	4	19
CC(C)(C)c1cc(CCC(=O)N2CCNCC2)c(C(C)(C)C)cc1O	0.9	74*	0.3	6	-6	2
CCc1ccc(C(=O)c2ccccc2C(=O)O)s1	0.9	4	1	6	x	x
O=C(Cc1nc(-c2ccc(Br)s2)cs1)NCCN1CCOCC1	0.2	34	0.7	77*	30	-8
COc1ccc(Nc2nnc(-c3ccc(N4CCOCC4)c([N+](=O)[O-])c3)c3ccccc23)cc1	0.8	53*	0.5	17	x	x
Cc1cc(N2CCN(c3nc4ccccc4s3)CC2)n2ncnc2n1	1	-6	1.1	-2	-12	74*
Cc1ccc(N2CCN(C(=S)c3ccc(N(C)C)cc3)CC2)cc1	0.2	77*	0.2	83*	-4	-23
CCOc1ccc(N(CC)C(=O)COc2cc(=O)n(C)c3ccccc23)cc1	0.8	70*	0.3	23	2	-12
c1ccc2c(c1)C(=Nn1cnnc1)c1ccccc1-2	0.6	23	0.8	44	6	-23
COc1ccc(CSc2nc3ccccc3[nH]2)cc1	0.5	63*	0.4	48	-6	18
O=c1[nH]c(C2CCCN(S(=O)(=O)c3ccc(F)cc3)C2)nc2c1nnn2Cc1ccccc1 (centres undefined)	0.9	18	0.8	6	2	-6
COc1ccc(C2=NOC(CN3C(=O)c4ccccc4S3(=O)=O)C2)cc1 (centres undefined)	0.2	89*	0.1	76*	-2	-2
CCN(CC)CCOc1c(Br)ccc2c1sc1nc3n(c(=O)c12)CCC3	0.2	15	0.8	84*	-4	9
Clc1cccc(Nc2ncnc3ccc(Br)cc23)c1	0.5	30	0.7	47	2	6
O=C(NCc1cccnc1)C1CCN(S(=O)(=O)c2cccnc2)CC1	0.9	3	1	13	3	9
Cc1c(C(=O)NCc2cccs2)oc2ccc(Br)cc12	1.1	29	0.7	-11	-4	8
O=C(c1cccn2c(=O)c3cc4ccccc4cc3nc12)N1CCN(c2ccccc2)CC1	0.7	30	0.7	30	-2	-2
O=C(NCCN1CCOCC1)c1ccc2c(c1)N(Cc1ccccc1)CCS2	0.5	63*	0.4	54*	-1	3
